PubChem BioAssay AID588849 (Broad Institute, 2011)
Potency and affinity values are given separately. Active and inactive are the calls of the source. The rule behind the calls is not given here.

These compounds were tested against CAAX prenyl protease 2 (Homo sapiens) (UniProt Q9Y256) (assay: human Rce1 protease inhibitors, dose response, biochemical, yeast membranes, quenched-peptide fluorescence, cherry-pick (AID 588849)). Details: yeast membrane fractions expressing human Rce1, quenched-peptide fluorescence, 4 h; series mostly up to 10 µM.
Sequence of CAAX prenyl protease 2 (Homo sapiens) (Q9Y256 whole entry, looked up): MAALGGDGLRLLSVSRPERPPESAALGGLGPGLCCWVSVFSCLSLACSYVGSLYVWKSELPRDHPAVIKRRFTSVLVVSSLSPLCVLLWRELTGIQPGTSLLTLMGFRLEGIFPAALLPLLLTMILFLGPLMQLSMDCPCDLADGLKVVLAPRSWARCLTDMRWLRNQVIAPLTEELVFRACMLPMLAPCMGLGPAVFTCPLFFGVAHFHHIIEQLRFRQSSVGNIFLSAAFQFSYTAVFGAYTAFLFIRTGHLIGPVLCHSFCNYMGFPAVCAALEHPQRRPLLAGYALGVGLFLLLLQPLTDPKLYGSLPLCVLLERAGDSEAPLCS

outcome, inactive:
CCOc1ccc(N(CC(=O)NC2CC3CCC2C3)S(=O)(=O)c2ccccc2)cc1 (stereo unspecified)
CCN(CC)CCN(C(=O)c1ccc2ccccc2c1)c1nc2cc3c(cc2s1)OCO3
Cc1cc(C)n2cc(CSc3nncn3C)nc2n1
Cc1cc2cc(C(=O)N3CCc4c([nH]c5ccccc45)C3c3ccccn3)ccc2o1 (stereo unspecified)
Cc1ccc(C(=O)c2c3ccc(C(F)(F)F)cc3[n+]([O-])n2CCCC(N)=O)cc1
c1ccc(-c2ccc(-c3cn4c(n3)CCC4)cc2)cc1
Cc1c(Cc2ccccc2)c(=O)oc2c(C)c(OCC(=O)N3CCC(C(=O)O)CC3)ccc12
CN(C)CCN(C(=O)c1ccc2ccccc2c1)c1nc2ccc(Br)cc2s1
CCC(COC)NC(=O)CCc1nnc(Cc2cccc(C(F)(F)F)c2)o1 (stereo unspecified)
Cc1ccccc1NS(=O)(=O)c1ccc(C(=O)NCC(c2ccccc2)N(C)C)cc1 (stereo unspecified)
COCCN1C(=O)/C(=C/c2ccc(Oc3ccc([N+](=O)[O-])cn3)c(OC)c2)SC1=Nc1ccccc1
CCS(=O)(=O)Nc1c(C(=O)O)[nH]c2ccccc12
COc1ccc(C2Nc3ccccc3C(=O)N2Cc2ccccc2)cc1COc1ccccn1 (stereo unspecified)
FC(F)(F)c1cc(Oc2ccccc2)ncc1-c1nnc(-c2ccccc2Cl)o1
COc1ccc(OC)c(Cc2nnc(CCC(=O)N3CCN(C4CCCC4)CC3)o2)c1
NC(=O)[C@H]1CC2(CC(c3cccc(NC(=O)COc4ccc(Cl)cc4)c3)=NO2)CN1C(=O)C(c1ccccc1)c1ccccc1 (stereo partly specified)
